Source: PubChem
Sampled rows, rich in hits. Any-hit rate of the full collection: about 19%.
S-ASM inh = Inhibitors of Secretory Acid Sphingomyelinase (S-ASM): qHTS; placental ASM, HMU-PC fluorogenic substrate, 60 min; Potency, µM (series often up to 57.5 µM), usual class: inhibitors; 340,000 compounds, 0.006% hits
Target sequence (P17405 47-631 limits assumed): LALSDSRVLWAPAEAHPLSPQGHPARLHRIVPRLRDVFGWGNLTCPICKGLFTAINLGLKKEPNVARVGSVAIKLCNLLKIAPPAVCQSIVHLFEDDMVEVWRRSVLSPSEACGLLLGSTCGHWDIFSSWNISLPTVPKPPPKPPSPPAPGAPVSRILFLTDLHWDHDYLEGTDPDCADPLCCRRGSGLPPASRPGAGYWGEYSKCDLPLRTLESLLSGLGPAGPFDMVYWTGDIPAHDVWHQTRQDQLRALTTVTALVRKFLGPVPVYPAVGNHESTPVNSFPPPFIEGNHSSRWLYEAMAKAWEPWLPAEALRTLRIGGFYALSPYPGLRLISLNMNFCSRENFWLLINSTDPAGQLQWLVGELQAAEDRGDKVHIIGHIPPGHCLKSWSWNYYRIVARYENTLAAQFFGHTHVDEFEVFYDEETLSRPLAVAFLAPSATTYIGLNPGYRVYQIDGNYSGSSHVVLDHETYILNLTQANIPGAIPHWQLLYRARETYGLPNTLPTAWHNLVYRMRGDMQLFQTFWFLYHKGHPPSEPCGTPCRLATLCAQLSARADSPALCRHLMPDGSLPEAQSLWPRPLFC
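Fluorescence read-out (Ex 386 nm, Em 447 nm) after stopping the reaction at pH 10. Enzyme: ASM from human placenta; substrate HMU-PC0, 9 uM final; 60 min, 37 °C. Compound preincubation 10 min, ambient temperature.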
TDP1 cell CPT = qHTS for Inhibitors of human tyrosyl-DNA phosphodiesterase 1 (TDP1): qHTS in cells in presence of CPT. chicken DT40 Tdp1-/-;hTDP1 cells + 20 nM CPT, ATP luminescence, 48 h. 420,000 compounds, 12% hits. Potency, µM (titrated, usually from 46.2 µM), actives largely listed as inhibitors; also: nearly all actives have a fitted effect of over 55% in size
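Cell growth measured by CellTiter-Glo luminescence after a minimum 48 h, 37 C compound exposure with 20 nM CPT in Tdp1-knockout DT40 cells stably expressing hTDP1, seeded 400/well; qHTS titration format.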
IL-1B inflam inh = qHTS for Inhibitors of Inflammasome Signaling: IL-1-beta AlphaLISA Primary Screen. 360,000 compounds, 4.7% hits. activity change, % at 57.5 µM. AID 743279, 2014. THP-1 LPS/ATP IL-1B secretion, AlphaLISA, 16 h; hits give low values; in the data active = activity change below about -50%; inconclusive = mostly about -30% to -49%
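THP-1 cells pretreated 1 hr with compounds (up to 57.5 uM final), then stimulated with LPS (250 ng/mL final) plus ATP (1.25 mM final); secreted IL-1B measured by AlphaLISA after 16 hr, decreased signal indicating inhibition.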
TGFb inhibitor = qHTS for Inhibitors of TGF-b. HepG2 CAGA-GFP TGF-b/SMAD3 reporter, GFP fluorescence, 18 h; TGF-beta stimulated, 500 pg/mL final. Potency, µM (titrated, usually from 46.1 µM), most hits filed as inhibitors. 410,000 compounds, 1.2% hits. AID 588855, 2011; also: nearly all actives have a fitted effect of over 65% in size
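GFP signal (ex488/em500-530) from TGF-beta-stimulated HEPG2 CAGA-GFP cells, 500 pg/mL final, 18 h at 37 degrees C in DMEM plus 1% FBS, normalized to unstimulated and DMSO-stimulated controls.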
HepG2 viability = qHTS for Inhibitors of TGF-b: Cytotox Counterscreen | HepG2 CAGA-GFP viability, ATP luminescence, 18 h | Potency, µM (doses to about 46.1 µM), most hits filed as cytotoxic | 410,000 compounds, 0.76% hits
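CellTiter-Glo luminescence gave cytotoxicity after 18 hours at 37 degrees C. The cells were HepG2 CAGA-GFP in 1% FBS DMEM, stimulated with 500 pg/mL TGF-beta after compound addition. %Activity was normalised to no-cell wells (complete cell-killing) and DMSO (no toxicity), and curves were fitted and classified.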
DT40 TDP1 no CPT = qHTS for Inhibitors of human tyrosyl-DNA phosphodiesterase 1 (TDP1): qHTS in cells in absence of CPT | 420,000 compounds, 15% hits | Potency, µM (titrated, usually from 46.2 µM), most hits filed as inhibitors | DT40 Tdp1-/- hTDP1 cells, no CPT, ATP luminescence, 48 h; also: nearly all actives have a fitted effect of over 55% in size
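Growth kinetics read by CellTiter-Glo luminescence after ≥48 hr at 37 °C. Cells: DT40 Tdp1-/- stably carrying human TDP1, 400 per well, compound exposure in the absence of CPT (DMSO vehicle).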
A number is an active result; i = inactive; ? = inconclusive; nt = no result given. Unless noted, calls follow the shape of the dose curve; as a rule, active = well fitted curve in the direction sought with a large enough effect; inconclusive = small, poorly fitted or top-dose-only effect, or another doubt; inactive = no such curve, though single readings can be large; an effect the other way counts as inactive or inconclusive.

SMILES	S-ASM inh	TDP1 cell CPT	IL-1B inflam inh	TGFb inhibitor	HepG2 viability	DT40 TDP1 no CPT
O=C1CSCC(=O)N1Cc1ccc(Cl)c(Cl)c1	i	i	i	i	i	i
CC1CCN(CCCCOc2cccc(C(C)C)c2)CC1	i	16µM	i	i	i	?
COc1ccc(-c2ccc(C(=O)Nc3ccccc3)c3occc23)c(C)c1	nt	21µM	i	i	i	?
CCCCN(CC)C(=O)Cn1c(=O)n(-c2ccc(OCC)cc2)c(=O)c2c3c(sc21)CCC3	nt	?	nt	i	i	?
Cc1cccc(C)c1OCc1cc(C(=O)NCC2CCCCC2)no1	i	i	i	i	i	i
O=C(Nc1ccccc1)C1Cc2c(-c3ccco3)ccnc2O1 (centres undefined)	nt	?	i	i	i	?
COc1ccc(N2CCN(Cc3nc4c(c(=O)n(C)c(=O)n4C)n3CC(C)=O)CC2)cc1	i	13µM	i	i	i	23µM
CN(C)c1ccnc2sc(C(N)=O)c(N)c12	i	1.6µM	-66	i	i	?
Cc1ccc(N2CCN(S(=O)(=O)c3ccc4oc(=O)ccc4c3)CC2)c(C)c1	i	16.4µM	i	i	i	?
CCOC(=O)c1cnc2ccc(C)cc2c1N(C)Cc1ccccc1	i	?	-68	i	i	?
CCOc1ccc(C(=O)c2cn(CC(=O)Nc3ccc4c(c3)OCO4)c3ccc(OCC)cc3c2=O)cc1	nt	?	nt	i	i	3.3µM
Cc1ccc(C)c(NC(=O)CCC(=O)NN=C2CCCC2)c1	i	i	i	i	i	i
CCOC(=O)C(CC)n1cnc2c(cnn2-c2ccc(Cl)cc2)c1=O (centres undefined)	i	?	i	i	i	18µM
COc1cc(/C=C2/SC(=S)N(Cc3ccccc3)C2=O)cc(Cl)c1O	i	16µM	i	i	i	13µM
COc1ccc(CO[C@@H]2O[C@H](CO)[C@@H](O)[C@H](O)[C@H]2NC(C)=O)cc1OC	i	i	i	i	i	i
Cc1cccc(N2C(=O)N3[C@H](c4ccc(Br)cc4)[C@@H]4C(=O)N(C(C)(C)C)C(=O)[C@@H]4[C@]3(C)C2=O)c1	i	18µM	i	i	i	?
O=C(COc1cccc(C(F)(F)F)c1)Nc1ccc(S(=O)(=O)N2CCCCC2)cc1	i	?	?	?	i	26µM
COc1ccc(C2=NS(=O)(=O)N(C)C(C(=O)NC3CCCC3)=C2)cc1OC	i	?	i	i	i	?
O=C(O[C@H]1[C@H](Cc2ccccc2)NS(=O)(=O)[C@H]2C[C@@H]3C=C[C@]12O3)c1ccccc1Br	nt	?	nt	i	i	?
N#CC(Cc1cccc(CC(C#N)(c2ccccc2)c2ccccc2)c1)(c1ccccc1)c1ccccc1	i	3.3µM	i	i	i	4.1µM
COc1ccc(OC)c(/C=C/c2sc3ccccc3[n+]2C)c1	nt	?	nt	i	i	?
COc1ccc(S(=O)(=O)NCCc2nnc3ccc(SCc4cccnc4)nn23)cc1	i	i	i	?	i	i
CC1CN(C(=O)COC(=O)COc2ccc(C#N)cc2)CC(C)O1 (centres undefined)	i	i	i	i	i	i
CN(Cc1ccco1)c1cc(-c2ccccc2Cl)ncn1	nt	i	nt	nt	nt	i
CC(=O)NCCOc1nc(N(C)C)nc(N2CCCCC2)n1	i	i	i	i	i	i
SMILES	S-ASM inh	TDP1 cell CPT	IL-1B inflam inh	TGFb inhibitor	HepG2 viability	DT40 TDP1 no CPT
O=C(COc1ccc2oc3c(c2c1)CCCC3)Nc1ccc(Cl)cc1	nt	?	nt	i	i	?
CCOc1ccccc1N(CC(=O)NCCSc1ccccn1)S(=O)(=O)c1ccc(C)cc1	i	?	i	?	i	20.6µM
COc1ccccc1NC(=O)N1CCN(c2nnc(C)c3c(C)n(-c4ccccc4)nc23)CC1	nt	?	nt	i	i	?
CCOc1ccc(NC(=O)CN(C)C(=O)c2ccccc2OCc2cccc(C)c2)cc1OCC	i	?	i	?	i	?
Cc1ccccc1-c1noc(-c2ccccc2C(=O)NCC2CCCO2)n1 (centres undefined)	i	?	i	i	i	18.4µM
COc1ccc(OC)c(CNc2ccc3c(c2)CCC3)c1	i	?	i	i	i	16.4µM
Cc1cccn2c(=O)c(/C=C(\C#N)C(=O)NC3CCS(=O)(=O)C3)c(N3CCC(C(N)=O)CC3)nc12 (centres undefined)	i	i	i	i	i	i
Oc1ccc(/C=N/N=C/c2ccc(O)cc2)cc1	i	i	i	i	i	i
CCc1c(C)c2ccc(O)c(CN3CCCC3)c2oc1=O	i	i	i	i	i	i
Cc1ccc(C(=O)Nc2nc(=O)n(C(=O)c3ccccc3C)s2)cc1	i	12µM	-65	?	i	13µM
COc1ccc(OC2C(=O)N(Cc3ccc(F)cc3)C2c2ccc(OC)c(OC)c2)cc1 (centres undefined)	i	29µM	?	i	i	i
CC(C)C[C@H](NC(=O)c1[nH]cnc1C(=O)Nc1ccc(CNC(=O)OC(C)(C)C)cc1)C(=O)OCc1ccccc1	i	?	i	?	i	15µM
COc1cc(CNC(C)c2ccccc2)cc(Br)c1OCc1ccccc1 (centres undefined)	i	i	-88	?	i	9.2µM
COc1ccc(CNc2oc(/C=C/c3cc(OC)c(OC)c(OC)c3)nc2C#N)cc1	nt	?	nt	?	i	?
COc1cccc(-c2cnc3c(NC=O)cc(-c4ccncc4)cn23)c1	nt	18µM	i	i	i	4.6µM
O=C(Cc1ccc(NC(=O)N2CCCCc3ccccc32)cc1)NCc1ccccc1	nt	23µM	nt	i	i	23µM
COc1ccc(-c2cc(C(=O)NC3CC3)c3ccccc3n2)cc1	i	?	i	i	i	?
Cc1cccc2nc(C(=O)Nc3cccc(C(=O)NC4CC4)c3)cn12	i	13µM	i	i	i	?
CC(C)c1ccc(Cn2cnc3c(cnn3C(C)(C)C)c2=O)cc1	nt	nt	nt	i	i	nt
O=C(Nc1cccc(-c2nc3ccccc3o2)c1)c1ccc(-c2ccc(Br)cc2)o1	nt	?	nt	i	i	10µM
CCOc1ccc(OCCC(=O)N(CCCOC)c2c(N)n(Cc3ccccc3)c(=O)[nH]c2=O)cc1	i	i	i	i	i	i
COc1ccc(OC)c(-c2cc(C(=O)NCc3cccs3)no2)c1	i	21µM	i	?	i	?
O=C(O)C1Oc2ccccc2C1c1ccccc1 (centres undefined)	i	i	i	i	i	i
O=C1CC(Sc2ccc(Cl)cc2)C(=O)N1c1ccc2c(c1)OCCO2 (centres undefined)	i	2.9µM	nt	i	i	15µM
